This note sets out measurements from PubChem BioAssay (Tox21).

Where “and” joins values, the source holds several entries; their conditions need not be identical. Equal values may be shown once. Inconclusive results are not listed. A structure can be active in one record and inactive in another. Calls of active or inactive are those of the source. Calls come from the whole dose curve; as a rule, active = well fitted curve in the direction sought with a large enough effect in the repeat runs; inconclusive = weak or mixed curves; inactive = no such curve, though single readings can be large; an effect the other way counts as inactive or inconclusive.

Assay [1] is described as follows: A CellTox Green Cytotoxicity Assay to monitor cytotoxicity in HEK293 cells - 24 hour (AID 1224875). Note: series mostly up to about 77 µM; nearly all actives have a fitted effect of over 45% in size. The method, boiled down:
(§1)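 Each value comes from one timepoint of a single continuous run in which HEK293 cells with CellTox Green were exposed to compound for up to 40 h at 37 C, dye fluorescence rising with cell death.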

Assay [2] is described as follows: A CellTox Green Cytotoxicity Assay to monitor cytotoxicity in HepG2 cells - 16 hour (AID 1224876). Note: nearly all actives have a fitted effect of over 45% in size. Note: potency is the fitted concentration of half-maximal effect. The method in brief:
(§2)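 Continuous culture of HepG2 cells with a membrane-impermeant DNA dye; rising fluorescence marks dead cells. Compound exposure lasted up to 40 h at 37 C, with reads every 8 h from 0 h.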

The nature of assay [3]: qHTS RealTime-Glo MT Cell Viability Assay in HepG2 cells - 32 hour (AID 1224877). Note: nearly all actives have a fitted effect of over 55% in size. The method, boiled down: (§3)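 Tox21 10K library screened in qHTS format on HepG2 cells carrying RealTime-Glo reagents. Compounds were added after a 5 h preincubation, and the luminescent signal from continuous culture was measured repeatedly during 40 h treatment.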
A short description of assay [4]: A CellTox Green Cytotoxicity Assay to monitor cytotoxicity in HepG2 cells - 40 hour (AID 1224879). Note: nearly all actives have a fitted effect of over 40% in size. Note: potency is the fitted concentration of half-maximal effect. The method in brief: as §2
Assay [5] is described as follows: qHTS RealTime-Glo MT Cell Viability Assay in HEK293 cells - 0 hour (AID 1224880). Note: top concentration of the series differs between compounds; nearly all actives have a fitted effect of over 45% in size. The method in brief:
(§4)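 qHTS format; HEK293 cells with NanoLuc/prosubstrate reagent, 37 C/5% CO2 for 5 h pre-dosing; compounds 23 nL in DMSO; luminescence at each time point reflects viable cells.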

Assay [6] in a line: A CellTox Green Cytotoxicity Assay to monitor cytotoxicity in HEK293 cells - 32 hour (AID 1224881). Note: nearly all actives have a fitted effect of over 40% in size. Note: potency is the fitted concentration of half-maximal effect. The method, boiled down: as §1
Assay [7] is described as follows: A CellTox Green Cytotoxicity Assay to monitor cytotoxicity in HepG2 cells - 0 hour (AID 1224882). Note: nearly all actives have a fitted effect of over 35% in size. The method in brief:
as §2

Assay [8] can be described thus: A CellTox Green Cytotoxicity Assay to monitor cytotoxicity in HepG2 cells - 32 hour (AID 1224883). Note: nearly all actives have a fitted effect of over 50% in size. Note: potency is the fitted concentration of half-maximal effect. The method in brief: as §2
Assay [9] is described as follows: A CellTox Green Cytotoxicity Assay to monitor cytotoxicity in HEK293 cells - 8 hour (AID 1224884). Note: nearly all actives have a fitted effect of over 35% in size. The method in brief: as §1
Assay [10] can be described thus: qHTS RealTime-Glo MT Cell Viability Assay in HepG2 cells - 16 hour (AID 1224885). Note: nearly all actives have a fitted effect of over 50% in size. The method, boiled down:
as §3

Assay [11] is described as follows: qHTS RealTime-Glo MT Cell Viability Assay in HEK293 cells - 24 hour (AID 1224886). Note: top concentration of the series differs between compounds; nearly all actives have a fitted effect of over 50% in size. The method in brief:
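Luminescence generated by NanoLuc from substrate produced by living HEK293 cells served as the viability signal. Each value reflects the reading at its stated time point during continuous 40 h compound exposure at 37 C.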

Assay [12] in a line: qHTS RealTime-Glo MT Cell Viability Assay in HEK293 cells - 8 hour (AID 1224887). Note: top concentration of the series differs between compounds; nearly all actives have a fitted effect of over 50% in size. The method, boiled down: as §4
A short description of assay [13]: A CellTox Green Cytotoxicity Assay to monitor cytotoxicity in HEK293 cells - 16 hour (AID 1224888). Note: nearly all actives have a fitted effect of over 35% in size. The method, boiled down: as §1
A short description of assay [14]: qHTS RealTime-Glo MT Cell Viability Assay in HepG2 cells - 0 hour (AID 1224889). Note: nearly all actives have a fitted effect of over 50% in size. The method in brief:
as §3

A short description of assay [15]: A CellTox Green Cytotoxicity Assay to monitor cytotoxicity in HepG2 cells - 8 hour (AID 1224890). Note: nearly all actives have a fitted effect of over 45% in size. Note: potency is the fitted concentration of half-maximal effect. The method, boiled down:
as §2

Assay [16] is described as follows: qHTS assay to identify small molecule antagonists of the estrogen receptor alpha (ER-alpha) signaling pathway using the BG1 cell line in the presence of 0.1 nM 17-beta-estradiol - cell viability counter screen (AID 1259241). Note: nearly all actives have a fitted effect of over 40% in size. The method in brief:
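CellTiter-Fluor read (30 min, 37C) on ER-alpha/ERE-luc VM7Luc4E2 cells; 22 hr compound treatment; agonist 0.1 nM E2 final; same-well multiplex.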

Assay [17] in a line: qHTS assay to identify small molecule antagonists of the androgen receptor (AR) signaling pathway using the MDA cell line in the presence of 0.5 nM R1881 - cell viability counter screen (AID 1259242). Note: nearly all actives have a fitted effect of over 45% in size. The method, boiled down: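 Fluorescence from CellTiter-Fluor, which reports protease activity of live cells, was read 30 min after reagent addition to MDA-kb2 cells that had been incubated 16 hr with compound and 0.5 nM R1881.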

For assay [18], the target named is Estrogen receptor (Homo sapiens) (UniProt P03372). Nature of the assay: qHTS assay to identify small molecule antagonists of the estrogen receptor alpha (ER-alpha) signaling pathway using the BG1 cell line in the presence of 0.1 nM 17-beta-estradiol (AID 1259244). Note: nearly all actives have a fitted effect of over 50% in size. The method, boiled down: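 Quantitative high-throughput screen in VM7Luc4E2 cells: compound plus 0.1 nM E2 (final), 22 h, 37C, 5% CO2; ONE-Glo added, 30 min room temperature, luminescence measured.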

Assay [19] is described as follows: A CellTox Green Cytotoxicity Assay to monitor cytotoxicity in HepG2 cells - 24 hour (AID 1224878). Note: nearly all actives have a fitted effect of over 45% in size. The method in brief:
as §2

In assay [20] the target is Androgen receptor (Homo sapiens) (UniProt P10275). Nature of the assay: qHTS assay to identify small molecule antagonists of the androgen receptor (AR) signaling pathway using the MDA cell line in the presence of 0.5 nM R1881 (AID 1259243). The method, boiled down:
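Inhibition of R1881 (0.5 nM final) induced reporter signal was measured in human MDA-kb2 cells; note the MMTV promoter also responds to GR. Exposure lasted 16 hr at 37C.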

Sequence of Estrogen receptor (Homo sapiens) (P03372 whole entry, looked up): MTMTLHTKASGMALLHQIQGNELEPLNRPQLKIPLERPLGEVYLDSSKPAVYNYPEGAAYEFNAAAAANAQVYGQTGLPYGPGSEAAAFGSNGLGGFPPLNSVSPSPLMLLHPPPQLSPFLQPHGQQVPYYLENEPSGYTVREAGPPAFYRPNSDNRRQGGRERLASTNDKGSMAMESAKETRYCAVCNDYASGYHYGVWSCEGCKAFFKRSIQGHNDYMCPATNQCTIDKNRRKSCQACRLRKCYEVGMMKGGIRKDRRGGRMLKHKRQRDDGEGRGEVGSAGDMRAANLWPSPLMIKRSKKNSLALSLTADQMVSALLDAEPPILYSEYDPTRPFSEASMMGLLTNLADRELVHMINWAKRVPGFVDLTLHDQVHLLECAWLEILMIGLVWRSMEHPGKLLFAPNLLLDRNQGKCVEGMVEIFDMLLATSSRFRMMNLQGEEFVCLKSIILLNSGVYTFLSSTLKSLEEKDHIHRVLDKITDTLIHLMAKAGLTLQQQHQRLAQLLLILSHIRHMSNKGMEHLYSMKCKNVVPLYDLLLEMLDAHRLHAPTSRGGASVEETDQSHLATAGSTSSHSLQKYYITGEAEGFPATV
Sequence of Androgen receptor (Homo sapiens) (P10275 whole entry, looked up): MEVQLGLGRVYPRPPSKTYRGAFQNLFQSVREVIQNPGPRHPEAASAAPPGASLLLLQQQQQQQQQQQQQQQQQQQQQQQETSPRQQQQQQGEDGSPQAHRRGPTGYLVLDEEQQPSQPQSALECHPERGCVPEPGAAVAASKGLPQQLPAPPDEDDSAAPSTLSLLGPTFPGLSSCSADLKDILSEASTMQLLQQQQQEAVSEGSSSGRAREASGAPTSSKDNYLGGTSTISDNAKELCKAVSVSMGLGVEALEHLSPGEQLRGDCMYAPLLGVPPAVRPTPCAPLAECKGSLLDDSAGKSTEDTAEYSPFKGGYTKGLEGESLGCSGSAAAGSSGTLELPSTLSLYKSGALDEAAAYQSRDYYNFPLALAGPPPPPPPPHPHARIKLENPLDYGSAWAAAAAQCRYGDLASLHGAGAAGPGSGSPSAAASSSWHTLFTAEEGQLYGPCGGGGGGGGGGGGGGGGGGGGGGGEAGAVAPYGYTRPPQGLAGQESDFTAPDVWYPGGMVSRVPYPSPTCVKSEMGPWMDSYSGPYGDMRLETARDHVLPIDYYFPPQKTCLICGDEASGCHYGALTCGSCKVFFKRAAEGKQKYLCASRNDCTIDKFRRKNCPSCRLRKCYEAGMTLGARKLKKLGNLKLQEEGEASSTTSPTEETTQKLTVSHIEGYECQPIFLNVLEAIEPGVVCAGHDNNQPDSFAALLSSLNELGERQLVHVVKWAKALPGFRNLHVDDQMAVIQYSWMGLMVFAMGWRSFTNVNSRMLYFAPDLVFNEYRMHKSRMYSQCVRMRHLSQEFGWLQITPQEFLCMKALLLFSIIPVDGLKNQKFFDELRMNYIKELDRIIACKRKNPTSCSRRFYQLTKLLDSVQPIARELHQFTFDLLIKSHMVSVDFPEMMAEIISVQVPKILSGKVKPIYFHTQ

Consider `c1c[nH]cn1`, for which the Potency entry in assay [1], in [2], in assay [4], in assay [5], in assay [6] and in assay [8] was “inactive” throughout. Further, the Potency entry in assay [11], in assay [12], in assay [14], in assay [15], in assay [16] and in assay [18] was “inactive” each time. Besides, the compound was classed as inactive in assay [3], in assay [7], in assay [9], in [10], in [13] and in assay [17].

With `O=C(Oc1ccccc1)c1ccccc1`, the Potency entry in assay [1], in [2], in assay [4], in assay [5], in assay [6] and in assay [8] was “inactive” throughout. For the same compound, the Potency entry in assay [11], in assay [12], in assay [14] and in assay [15] was “inactive” in each case. Further, the outcome in assay [3], in assay [7], in [9], in assay [10], in assay [13] and in assay [17] was inactive.

Turning to `O=c1[nH]c(=O)n([C@H]2C[C@H](O)[C@@H](CO)O2)cc1Br`, the Potency result in assay [1], in assay [2], in assay [19], in assay [4], in assay [5] and in assay [6] was “inactive” throughout. The Potency result in assay [8], in assay [11], in assay [12], in assay [14], in assay [15] and in assay [18] was “inactive” throughout. The outcome in assay [3], in [9], in assay [10] and in assay [13] was inactive.

As to `CCCCCCOCCO`, the Potency result in [1], in [2], in [19], in [4], in assay [5] and in assay [6] was “inactive” in each case. The Potency result in assay [8], in assay [11], in assay [12], in [14], in assay [15] and in assay [18] was “inactive” in each case. The outcome in assay [3], in assay [9], in assay [10] and in [13] was inactive.

With `CC(=O)Nc1cccc(O)c1`, the Potency entry in assay [1], in [2], in assay [4], in [5], in assay [6] and in [8] was “inactive” each time. In addition, the Potency result in assay [11], in assay [12], in assay [14], in assay [15] and in [18] was “inactive” in each case. Also, the call in assay [3], in assay [7], in [9], in assay [10], in assay [13] and in assay [17] was inactive.

In the case of `CN(C)CCCN`, the Potency entry in [1], in assay [2], in assay [4], in [5], in assay [6] and in [8] was “inactive” throughout. Also, the Potency entry in assay [11], in assay [12], in [14], in [15] and in [18] was “inactive” in each case. Also, the result in assay [3], in [7], in [9], in [10], in assay [13] and in [17] was inactive.

Take `CC(=O)c1ccccc1`: the Potency entry in assay [1], in assay [2], in assay [4], in assay [5], in [6] and in assay [8] was “inactive” in each case. Moreover, the Potency entry in assay [11], in [12], in assay [14], in assay [15] and in [18] was “inactive” throughout. Also, the result in assay [3], in [7], in assay [9], in [10], in assay [13] and in assay [17] was inactive.

For the compound `Cc1cc(C)c(C)cc1C`, the Potency entry in assay [2], in [19], in assay [4], in assay [5], in assay [6] and in [8] was “inactive” in each case. In addition, the Potency entry in assay [11], in assay [12], in [14], in [15] and in assay [18] was “inactive” each time. Further, the call in [3], in assay [7], in [9], in [10], in assay [13] and in assay [17] was inactive.

Regarding `c1ccc2c(c1)ccc1ccccc12`, the Potency entry in [2], in [19], in [4], in assay [5], in assay [8] and in [11] was “inactive” throughout. The Potency entry in assay [12], in assay [14], in assay [15], in assay [16] and in assay [18] was “inactive” each time. The outcome in assay [3], in [7], in assay [9], in assay [10], in assay [13] and in assay [17] was inactive. Moreover, the Potency in assay [20] is 17.2 µM (active).

Take `Cc1cccc(O)c1`: the Potency result in assay [2], in assay [19], in assay [4], in assay [5], in assay [6] and in assay [8] was “inactive” each time. Further, the Potency entry in [11], in [12], in [14], in [15], in assay [16] and in assay [18] was “inactive” each time. Besides, the outcome in assay [3], in [9], in [10], in assay [13] and in assay [17] was inactive.

`CCCCC(CC)CO` (stereo unspecified): the Potency entry in assay [2], in assay [4], in assay [5], in [6], in [8] and in assay [11] was “inactive” throughout. Moreover, the Potency entry in assay [12], in assay [14], in assay [15] and in [16] was “inactive” in each case. Besides, the result in assay [3], in [7], in [9], in assay [10] and in [13] was inactive.

For the compound `O=C(O)c1cc(=O)c2c(OCC(O)COc3cccc4oc(C(=O)O)cc(=O)c34)cccc2o1`, the Potency entry in assay [2], in [19], in [4], in [5], in assay [6] and in [8] was “inactive” in each case. For the same compound, the Potency entry in assay [11], in [12], in assay [14], in [15], in assay [16] and in assay [18] was “inactive” throughout. In addition, the result in assay [3], in [9], in assay [10], in assay [13] and in assay [17] was inactive.

On to `CN(C)CCOCCN(C)C`, for which the Potency result is “inactive and 43.6 µM (active)” in assay [2]; “inactive and 49 µM (active)” in assay [4]; “inactive and 49 µM (active)” in assay [6]; “inactive and 49 µM (active)” in assay [8]; “inactive and 49 µM (active)” in assay [15]. Besides, the compound was called inactive in assay [3], in [7], in assay [9], in assay [10], in assay [13] and in assay [17]. For the same compound, the Potency result in assay [5], in assay [11], in [12], in assay [14] and in assay [16] was “inactive” each time.

Take `CC(C)c1ccc(S(=O)(=O)O)cc1`: the Potency result in [2], in assay [19], in assay [4], in [5], in assay [6] and in assay [8] was “inactive” each time. Also, the Potency entry in assay [11], in assay [12], in [14], in [15] and in assay [18] was “inactive” throughout. Also, the compound was called inactive in assay [3], in [9], in assay [10], in assay [13] and in [17].

For the compound `Cc1cnc(C(=O)NCCc2ccc(S(=O)(=O)NC(=O)NC3CCCCC3)cc2)cn1`, the Potency entry in assay [2], in assay [19], in assay [4], in assay [5], in assay [6] and in assay [8] was “inactive” in each case. The Potency result in [11], in assay [12], in assay [14], in assay [15], in assay [16] and in assay [18] was “inactive” in each case. The compound was classed as inactive in assay [3], in assay [7], in assay [9], in assay [10], in assay [13] and in [17].
